Measurements: PubChem BioAssay AID1159580 (chemical genetic matrix, 2015)
Values joined by “and” are separate entries in the source; they are usually repeats but may differ in a detail not shown here. Equal entries are not always repeated. Among all 5,500 compounds or so, about 2,000 (36%) were called active. About 18% were inconclusive and are not listed. Cut-off read from the data, not from the text of the source: active = normalized growth mostly below about 0.91 (no sharp cut-off); inconclusive = no clear call, values can overlap the other calls; inactive = mostly above about 0.92. Some of the results follow.

Assay: chemical genetic growth profiling, strain panel (AID 1159580);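 note: tested at 20 µM; growth read once vehicle control cultures reached saturation at 30 °C; 1 = growth at the plate median or of vehicle wells; lower values mean less growth of the strain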
Settings: S. cerevisiae deletion strains, growth OD

Measured: normalized growth

O=c1cc(-c2cc(O)c(O)c(O)c2)oc2cc(O)cc(O)c12
active: locus YAL021C, strain ccr4, hits give low values 0.901 | locus YBR023C, strain chs3, hits give low values 0.897 | locus YBR231C, strain swc5, hits give low values 0.909 | locus YDR069C, strain doa4, hits give low values 0.855
inactive: locus YAL013W, strain DEP1, hits give low values 0.997 | locus YAL026C, strain drs2, hits give low values 0.927 | locus YAL030W, strain snc1, hits give low values 1.01 | locus YBL061C, strain skt5, hits give low values 0.942 | locus YBR009C, strain hhf1, hits give low values 0.95 | locus YBR021W, strain FUR4, hits give low values 1.07 | locus YBR171W, strain sec66, hits give low values 1 | locus YBR229C, strain ROT2, hits give low values 0.988 | locus YBR279W, strain paf1, hits give low values 0.935 | locus YCL011C, strain gbp2, hits give low values 0.946 | locus YCL016C, strain dcc1, hits give low values 0.94 | locus YCL029C, strain bik1, hits give low values 0.988 | locus YCL061C, strain MRC1, hits give low values 0.942 | locus YCL069W, strain vba3, hits give low values 0.997 | locus YCR088W, strain abp1, hits give low values 0.995 | locus YDL005C, strain med2, hits give low values 1.02 | locus YDL035C, strain GPR1, hits give low values 0.992 | locus YDL040C, strain nat1, hits give low values 1.04 | locus YDL074C, strain BRE1, hits give low values 0.957 | locus YDL101C, strain DUN1, hits give low values 1.01 | locus YDL134C, strain PPH21, hits give low values 1.05 | locus YDL185W, strain tfp1, hits give low values 0.941 | locus YDL192W, strain arf1, hits give low values 0.971 | locus YDR001C, strain nth1, hits give low values 1.01 | locus YDR101C, strain arx1, hits give low values 1.01 | locus YDR137W, strain rgp1, hits give low values 0.992 | locus YDR159W, strain sac3, hits give low values 1.05 | locus YDR162C, strain NBP2, hits give low values 1.03 | locus YDR195W, strain ref2 1.05 | locus YDR297W, strain sur2, hits give low values 0.971 | locus YDR318W, strain mcm21, hits give low values 0.995 | locus YDR334W, strain swr1, hits give low values 0.978 | locus YDR335W, strain msn5, hits give low values 0.986 | locus YDR388W, hits give low values 0.996 | locus YDR392W, strain spt3, hits give low values 0.893 | locus YDR502C, strain sam2, hits give low values 0.984 | locus YEL003W, strain gim4, hits give low values 0.957 | locus YEL037C, strain rad23, hits give low values 0.979 | locus YEL061C, strain CIN8 (second series), hits give low values 1 | locus YEL061C, strain CIN8, hits give low values 1 | locus YER015W, strain faa2, hits give low values 0.984 | locus YER016W, strain bim1, hits give low values 1 | locus YER110C, hits give low values 0.996 | locus YER111C, strain swi4, hits give low values 0.965 | locus YER155C, strain BEM2 (second series), hits give low values 0.938 | locus YER155C, strain BEM2, hits give low values 1.03 | locus YER167W, strain BCK2, hits give low values 1.01 | locus YFR010W, strain ubp6, hits give low values 0.942 | locus YGL078C, strain dbp3, hits give low values 0.979 | locus YGL086W, strain mad1, hits give low values 1.01 | locus YGL167C, strain pmr1, hits give low values 0.988 | locus YGL173C, strain kem1, hits give low values 0.967 | locus YGL227W, strain vid30, hits give low values 1.01 | locus YGL240W, strain doc1, hits give low values 1.02 | locus YGL248W, strain PDE1, hits give low values 1.01 | locus YGL253W, strain hxk2, hits give low values 0.948 | locus YGR135W, strain pre9, hits give low values 0.96 | locus YGR252W, strain gcn5, hits give low values 1 | locus YHR013C, strain ard1, hits give low values 0.904 | locus YHR027C, strain rpn1, hits give low values 0.978 | locus YHR030C, strain SLT2, hits give low values 0.989 and 1.07 | locus YHR079C, strain IRE1 (second series), hits give low values 1.02 | locus YHR079C, strain IRE1, hits give low values 1.06 | locus YHR094C, strain hxt1, hits give low values 1.02 | locus YHR129C, strain ARP1, hits give low values 0.986 | locus YHR142W, strain chs7, hits give low values 0.911 | locus YHR200W, strain rpn10, hits give low values 0.97 | locus YIL066C, strain RNR3, hits give low values 0.989 | locus YIL073C, strain SPO22, hits give low values 0.964 | locus YIL125W, strain kgd1, hits give low values 0.985 | locus YIR030C, strain dcg1, hits give low values 1 | locus YJL092W, strain hpr5, hits give low values 0.996 | locus YJL095W, strain BCK1 (second series), hits give low values 0.95 | locus YJL095W, strain BCK1, hits give low values 0.973 and 1.01 | locus YJL115W, strain asf1, hits give low values 1.01 | locus YJL129C, strain trk1, hits give low values 0.991 | locus YJL134W, strain LCB3, hits give low values 0.994 | locus YJL154C, strain vps35, hits give low values 1.02 | locus YJL164C, strain tpk1, hits give low values 0.954 | locus YJL166W, strain qcr8, hits give low values 0.957 | locus YJL168C, strain set2, hits give low values 0.998 | locus YJL187C, strain SWE1 (second series), hits give low values 0.974 | locus YJL187C, strain SWE1, hits give low values 0.986 | locus YJR043C, strain POL32, hits give low values 1 | locus YJR066W, strain TOR1, hits give low values 0.981
